The structures appear in SMILES notation. Active and inactive are the calls of the source. How the source made its calls: active means hit-call score of the fitted dose curve at least 0.9, where 1 is the maximum; inactive means score below 0.9.

Read-out in test [1]: Tissue plasminogen activator (tPA), PLAT (gene 5327)
As to the kind of experiment: BSK_BE3C_tPA: BioMAP Diversity Plus: BE3C Assay for Tissue plasminogen activator (tPA) Biomarker Activity (AID 2283041).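 On outcome: tPA level quantified by ELISA one day after compound addition.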 The conditions noted are these: primary human bronchial epithelial cells; actives raise or lower the signal. The essentials:
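Using human lung primary bronchial epithelial cells, tPA was measured by ELISA 24 h after dosing; data fitted relative to DMSO.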

Read-out in test [2]: Interleukin-8 (IL8), CXCL8 (gene 3576)
Briefly: BSK_CASM3C_IL8: BioMAP Diversity Plus: CASM3C Assay for Interleukin-8 (IL8) Biomarker Activity (AID 2283042).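 Further: IL-8 protein level quantified by ELISA.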 The settings on record: primary human coronary artery smooth muscle cells; actives raise or lower the signal.

Read-out in test [3]: Human Leukocyte Antigen - DR isotype (HLADR), HLA-DRA (gene 3122)
As to the kind of experiment: BSK_CASM3C_HLADR: BioMAP Diversity Plus: CASM3C Assay for Human Leukocyte Antigen - DR isotype (HLADR) Biomarker Activity (AID 2283043).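 Further: cell-surface HLA-DR protein level quantified by ELISA.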 The conditions noted are these: primary human coronary artery smooth muscle cells; actives raise or lower the signal.

Read-out in test [4]: Macrophage colony-stimulating factor (MCSF), CSF1 (gene 1435)
Briefly: BSK_CASM3C_MCSF: BioMAP Diversity Plus: CASM3C Assay for Macrophage colony-stimulating factor (MCSF) Biomarker Activity (AID 2283044).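 Further: M-CSF protein amount quantified by ELISA after 24 h exposure.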 The conditions noted are these: primary human coronary artery smooth muscle cells; actives raise or lower the signal.

Read-out in test [5]: Low-density lipoprotein receptor (LDLR), LDLR (gene 3949)
Briefly: BSK_CASM3C_LDLR: BioMAP Diversity Plus: CASM3C Assay for Low-density lipoprotein receptor (LDLR) Biomarker Activity (AID 2283045).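 Further: LDLR protein level on the cell surface quantified by ELISA.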 The settings on record: primary human coronary artery smooth muscle cells; actives raise or lower the signal.

Read-out in test [6]: Monocyte Chemoattractant Protein-1 (MCP1), CCL2 (gene 6347)
As to the kind of experiment: BSK_CASM3C_MCP1: BioMAP Diversity Plus: CASM3C Assay for Monocyte Chemoattractant Protein-1 (MCP1) Biomarker Activity (AID 2283046).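 Further: MCP-1 level quantified by ELISA 24 h after dosing.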 The conditions noted are these: primary human coronary artery smooth muscle cells; actives raise or lower the signal.

Test [7] can be described thus: BSK_CASM3C_Proliferation: Cell Proliferation Assessment in the BioMAP Diversity Plus: CASM3C Assay (AID 2283047).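 Further: sulforhodamine B total protein stain as relative cell number at 560 nm; sub-confluent cells exposed 48 h before staining; fitted both ways against DMSO so gain or loss of cell number.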 The conditions noted are these: primary human coronary artery smooth muscle cells.
Read-out in test [8]: Monokine induced gamma interferon (MIG), CXCL9 (gene 4283)
Briefly: BSK_CASM3C_MIG: BioMAP Diversity Plus: CASM3C Assay for Monokine induced gamma interferon (MIG) Biomarker Activity (AID 2283048).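 Further: MIG protein level measured by ELISA.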 The conditions noted are these: primary human coronary artery smooth muscle cells; actives raise or lower the signal.

Read-out in test [9]: serum amyloid A (SAA), SAA1 (gene 6288)
Briefly: BSK_CASM3C_SAA: BioMAP Diversity Plus: CASM3C Assay for serum amyloid A (SAA) Biomarker Activity (AID 2283049).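 Further: SAA protein level quantified by ELISA.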 The settings on record: primary human coronary artery smooth muscle cells; actives raise or lower the signal.

Test [10] in a line: BSK_CASM3C_SRB: Viability Assessment in the BioMAP Diversity Plus: CASM3C Assay (AID 2283050).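 Further: total protein by SRB staining as cytotoxicity measure in parallel cultures; cells exposed to compound for 24 h.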 The settings on record: primary human coronary artery smooth muscle cells.
Read-out in test [11]: Thrombomodulin, THBD (gene 7056)
Briefly: BSK_CASM3C_Thrombomodulin: BioMAP Diversity Plus: CASM3C Assay for Thrombomodulin Biomarker Activity (AID 2283051).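 Further: thrombomodulin protein level measured by ELISA 24 h after dosing.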 The conditions noted are these: primary human coronary artery smooth muscle cells; actives raise or lower the signal.

Read-out in test [12]: Tissue Factor, F3 (gene 2152)
Briefly: BSK_CASM3C_TissueFactor: BioMAP Diversity Plus: CASM3C Assay for Tissue Factor Biomarker Activity (AID 2283052).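 Further: cell surface tissue factor protein level read by ELISA.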 The settings on record: primary human coronary artery smooth muscle cells; actives raise or lower the signal.

Read-out in test [13]: Interferon-gamma inducible Protein 10 (IP10), CXCL10 (gene 3627)
As to the kind of experiment: BSK_hDFCGF_IP10: BioMAP Diversity Plus: hDFCGF Assay for Interferon-gamma inducible Protein 10 (IP10) Biomarker Activity (AID 2283053). The conditions noted are these: primary human foreskin fibroblasts; actives raise or lower the signal. The essentials:
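Chemical-treated human skin fibroblasts (primary) were sampled at 24 h for IP-10 by ELISA. Both increases and decreases relative to DMSO were scored.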

Read-out in test [14]: Urokinase-type plasminogen activator receptor (uPAR), PLAUR (gene 5329)
As to the kind of experiment: BSK_CASM3C_uPAR: BioMAP Diversity Plus: CASM3C Assay for Urokinase-type plasminogen activator receptor (uPAR) Biomarker Activity (AID 2283054).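 Further: cell-surface uPAR protein level quantified by ELISA.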 The conditions noted are these: primary human coronary artery smooth muscle cells; actives raise or lower the signal.

Read-out in test [15]: Vascular cell adhesion molecule 1 (VCAM1), VCAM1 (gene 7412)
Briefly: BSK_CASM3C_VCAM1: BioMAP Diversity Plus: CASM3C Assay for Vascular cell adhesion molecule 1 (VCAM1) Biomarker Activity (AID 2283055).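 Further: VCAM-1 protein level quantified by ELISA on the cells.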 The settings on record: primary human coronary artery smooth muscle cells; actives raise or lower the signal.

Read-out in test [16]: Collagen III, COL3A1 (gene 1281)
As to the kind of experiment: BSK_hDFCGF_CollagenIII: BioMAP Diversity Plus: hDFCGF Assay for Collagen III Biomarker Activity (AID 2283056). The settings on record: primary human foreskin fibroblasts; actives raise or lower the signal. A digest of the protocol:
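Cells: human foreskin fibroblasts, primary. Dosing followed by 24 h incubation, then ELISA for collagen III. Both increases and decreases scored relative to DMSO.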

Read-out in test [17]: Epidermal growth factor receptor (EGFR), EGFR (gene 1956)
Briefly: BSK_hDFCGF_EGFR: BioMAP Diversity Plus: hDFCGF Assay for Epidermal growth factor receptor (EGFR) Biomarker Activity (AID 2283057). The settings on record: primary human foreskin fibroblasts; actives raise or lower the signal. A digest of the protocol: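 Cell-based multiplexed assay in primary human foreskin fibroblasts. EGFR is read by ELISA 24 h after treatment and compared with DMSO controls.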

Read-out in test [18]: Interleukin-8 (IL8), CXCL8 (gene 3576)
As to the kind of experiment: BSK_hDFCGF_IL8: BioMAP Diversity Plus: hDFCGF Assay for Interleukin-8 (IL8) Biomarker Activity (AID 2283058). The conditions noted are these: primary human foreskin fibroblasts; actives raise or lower the signal. The essentials: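 IL-8 levels from compound-treated primary human fibroblasts were read by ELISA at 24 h, with DMSO serving as baseline for bidirectional fitting.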

The nature of test [19]: BSK_hDFCGF_Proliferation: Cell Proliferation Assessment in the BioMAP Diversity Plus: hDFCGF Assay (AID 2283059).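 Further: curves fitted for both rise and fall of signal versus DMSO baseline.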 The settings on record: primary human foreskin fibroblasts. The essentials: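 Sub-confluent human foreskin fibroblast cultures receive test chemical […]. Relative cell number is quantified by sulforhodamine B staining (0.1%, after 10% TCA fixation) at 560 nm, with bidirectional fitting referenced to DMSO.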

Read-out in test [20]: Macrophage colony-stimulating factor (MCSF), CSF1 (gene 1435)
As to the kind of experiment: BSK_hDFCGF_MCSF: BioMAP Diversity Plus: hDFCGF Assay for Macrophage colony-stimulating factor (MCSF) Biomarker Activity (AID 2283060). The settings on record: primary human foreskin fibroblasts; actives raise or lower the signal. The essentials: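 M-CSF levels, determined by ELISA, are taken at 24 h after dosing human skin fibroblasts. Responses in either direction are fitted with DMSO serving as the baseline.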

`c1cc2ccc3cccc4ccc(c1)c2c34`: the outcome in test [1], in [2], in test [3], in test [4], in test [6] and in test [7] was inactive. Besides, the result in [8], in test [9], in [10], in test [11], in test [12] and in test [13] was inactive. The outcome in [14], in test [15], in test [16], in test [17], in [18] and in test [20] was inactive. The results for the AC50 in test [5] and in test [19] were 9.87 µM (active) and 15 µM (active), respectively.
For the molecule `Oc1ccc(C(c2ccc(O)cc2)(C(F)(F)F)C(F)(F)F)cc1`, the AC50 was 21.8 µM (active) in [1]; 20 µM (active) in test [7]; 37.6 µM (active) in test [9]; 27.9 µM (active) in test [10]; 29.2 µM (active) in test [11]; 16.6 µM (active) in test [13]. The AC50 in test [15] is 31 µM (active); in test [16], 13.1 µM (active); in test [18], 30.6 µM (active); in test [19], 12.4 µM (active); in test [20], 14.8 µM (active). Further, the result in [2], in test [3], in test [4], in test [6], in [8] and in [12] was inactive. The result in [14] and in test [17] was inactive.
Turning to `CN(C)CCO`, the result in test [1], in test [2], in test [3], in test [4], in test [5] and in test [6] was inactive. The outcome in [7], in test [8], in test [9], in test [10], in test [11] and in test [12] was inactive. Further, the result in [13], in test [14], in test [15], in test [16], in test [17] and in test [18] was inactive. The outcome in [19] and in test [20] was inactive.
With `O=C(NC(=O)c1c(F)cccc1F)Nc1cc(Cl)c(OC(F)(F)C(F)F)c(Cl)c1`, the outcome in test [1], in [2], in test [3], in test [4], in test [5] and in [6] was inactive. For the same molecule, the outcome in test [7], in [8], in test [9], in test [10], in [11] and in [12] was inactive. In addition, the outcome in test [13], in test [14], in test [15], in test [16], in [17] and in [18] was inactive. For the same molecule, the result in [19] and in test [20] was inactive.
In the case of `ClC1=C(Cl)[C@]2(Cl)[C@@H]3[C@@H](Cl)[C@H]4O[C@H]4[C@@H]3C1(Cl)C2(Cl)Cl`, the result in [1], in test [2], in [3], in [4], in [5] and in test [6] was inactive. Besides, the outcome in test [8], in [9], in [10], in test [11], in [12] and in test [13] was inactive. For the same molecule, the outcome in test [14], in test [15], in test [16], in test [17], in [18] and in [20] was inactive. Moreover, the values for the concentration at half-maximal activity (AC50) in test [7] and in [19] were 12.3 µM (active) and 5.9 µM (active), respectively.
Turning to `ClC1=C(Cl)[C@]2(Cl)[C@@H]3[C@H]4C[C@H]([C@@H]5O[C@H]45)[C@@H]3[C@@]1(Cl)C2(Cl)Cl`, the result in test [1], in test [2], in test [3], in test [4], in test [5] and in [6] was inactive. In addition, the result in [7], in test [8], in [9], in test [10], in test [11] and in test [13] was inactive. Further, the outcome in [14], in test [15], in [16], in test [17], in test [18] and in test [20] was inactive. Also, the AC50 in test [12] was 7.07 µM (active); in test [19] it was 6.6 µM (active).

Source of the values: PubChem BioAssay (EPA / NIEHS).
